G9a block: inhibitors of human histone lysine methyltransferase G9a; AID 504332; G9a H3K9 monomethylation, AlphaScreen, 2 h; 350,000 compounds, 8.8% hits; Potency, µM (titrated, usually from 102 µM), hits mostly inhibitors; Q96KQ7; further: nearly all actives have a fitted effect of over 75% in size
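G9a (20 nM) preincubated 15 min RT with compounds, then 500 nM biotinylated H3K9 peptide and 20 uM SAM added; 2 h RT reaction. Monomethyl-H3K9 product detected by AlphaScreen with anti-H3K9me1 antibody, streptavidin donor and anti-rabbit IgG acceptor beads.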
BAZ2B inh: BAZ2B (human) inhibition. AID 504333. Q9UIF8. 360,000 compounds, 4.4% hits. AlphaScreen BAZ2B-H3K14Ac peptide displacement. Potency, µM (titrated, usually from 114 µM), actives largely listed as inhibitors; further: nearly all actives have a fitted effect of over 60% in size
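AlphaScreen luminescence quantifies BAZ2B engagement of H3K14Ac peptide; the protein and biotinylated peptide are both at 50 nM final, buffer PBS pH 7.4 with 0.01% Tween-20, all steps at room temperature.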
JMJD2A Tudor inh: blocks the human JMJD2A Tudor domain; O75164; AlphaScreen JMJD2A-Tudor / H3K4me3 peptide binding; Potency, µM (highest dose often 114 µM), actives largely listed as inhibitors; 390,000 compounds, 4.4% hits; AID 504339; further: nearly all actives have a fitted effect of over 50% in size
HP1b chromo inh: inhibitors of HP1-beta chromodomain binding to methylated histone tails; P83916; AlphaScreen HP1-beta / biotin-H3K9me3 peptide binding; Potency, µM (titrated, usually from 114 µM), actives largely listed as inhibitors; 390,000 compounds, 0.56% hits; further: nearly all actives have a fitted effect of over 70% in size
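AlphaScreen: HP1-beta (50 nM) preformed 30 min with biotin-H3(1-18)K9me3 peptide (50 nM) in PBS pH 7.4, 0.01% Tween-20. Compound added for 30 min at RT, then streptavidin donor/nickel chelate acceptor beads (10 ug/mL) for 30 min.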
Sfp PPTase inh: inhibitors of Bacillus subtilis Sfp phosphopantetheinyl transferase | Q9F4F7 | Biochemical Sfp PPTase activity, qHTS | Potency, µM, usual class: inhibitors | 310,000 compounds, 3.5% hits | AID 1490;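 further: the enzyme is Sfp with the accession as filed and its product quenches rhodamine fluorescence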
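Buffer: 50 mM Hepes-Na pH 7.6, 10 mM MgCl2, 0.01% Nonidet P-40, 0.01% BSA. Enzyme 15 nM, pre-exposed to compound 15 min; substrates then added and fluorescence change tracked over 30 min.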
PLK1 PBD inh: blocks phosphopeptide binding to human PLK1 polo-box domain; Plk1 PBD binding of FITC phosphopeptide, fluorescence polarization; Potency, µM, hits mostly inhibitors; 360,000 compounds, 2.8% hits; further: series mostly up to about 57 µM; nearly all actives have a fitted effect of over 65% in size
Target sequence (P53350 whole entry, looked up, the tested form may be a part): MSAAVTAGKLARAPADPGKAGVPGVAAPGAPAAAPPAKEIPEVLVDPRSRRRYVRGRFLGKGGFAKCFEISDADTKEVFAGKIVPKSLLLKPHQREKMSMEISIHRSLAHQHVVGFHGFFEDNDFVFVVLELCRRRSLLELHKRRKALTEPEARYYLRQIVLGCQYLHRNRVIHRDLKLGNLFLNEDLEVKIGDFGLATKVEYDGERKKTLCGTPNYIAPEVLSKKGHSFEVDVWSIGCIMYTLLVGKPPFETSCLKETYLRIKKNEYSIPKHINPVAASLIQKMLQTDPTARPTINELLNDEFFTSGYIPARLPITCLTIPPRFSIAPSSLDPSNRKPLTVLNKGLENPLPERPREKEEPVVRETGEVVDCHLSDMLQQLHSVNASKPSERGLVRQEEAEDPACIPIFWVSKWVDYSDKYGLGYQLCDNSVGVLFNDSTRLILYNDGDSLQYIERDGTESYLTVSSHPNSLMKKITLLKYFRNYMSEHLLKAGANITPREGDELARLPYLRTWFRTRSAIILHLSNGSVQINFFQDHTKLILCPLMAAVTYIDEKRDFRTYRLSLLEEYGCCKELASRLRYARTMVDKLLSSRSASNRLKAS
A number is an active result; i = inactive; ? = inconclusive; nt = no result shown; [ ] = another dose, or the depositor's remark. Only some compounds are listed: those with a hit (about 12% of all), similar ones and a draw of the others. The call rests on the fitted dose curve; in most records, active means well fitted curve in the direction sought with a large enough effect; inconclusive means small, poorly fitted or top-dose-only effect, or another doubt; inactive means no such curve, though single readings can be large; an effect the other way counts as inactive or inconclusive.

SMILES | G9a block | BAZ2B inh | JMJD2A Tudor inh | HP1b chromo inh | Sfp PPTase inh | PLK1 PBD inh
COC(=O)c1c(-c2cccs2)csc1NC(=O)COc1ccc(C)cc1 | ? | i | i | i | nt | nt
O=[N+]([O-])c1cc2ncccc2c2ncccc12 | nt | nt | nt | nt | nt | i
COc1cc(OC)cc(-c2cc3cc4c(cc3cn2)OCO4)c1 | nt | nt | i | i | nt | i
Fc1ccc(CN2CCc3nc(N4CCN(c5ccccc5F)CC4)ncc3C2)c(F)c1 | i | i | i | i | nt | nt
COc1ccc(CCNC(=S)NC(=O)c2ccccc2)cc1C | 56µM | ? | i | i | i | i
Cc1ccc2nc(-c3ccc(Cl)c(NC(=O)c4cccc([N+](=O)[O-])c4C)c3)oc2c1 | i | ? | i | i | nt | nt
CCOC(=O)C1=C(C(C)=O)C(c2cccnc2)C(C#N)=C(N)O1 (stereo not given) | i[12.7 µM] | i | ? | i | i | i
O=C(CSc1nc2ccccc2n1S(=O)(=O)c1ccccc1)N1CCCCC1 | 71µM | i | i | i | i | i
Cc1ccccc1S(=O)(=O)Nc1nc2ccccc2nc1N1CCOCC1 | i[12.7 µM] | 56µM | i | i | i | i
Cc1ccc2c(Cl)cc(Cl)c(OCC(=O)Nc3cc(S(=O)(=O)N(C)C)ccc3C)c2n1 | 71µM | i | i | i | ? | i
COc1ccc(Cl)cc1NC(=O)CN(C)C(=O)c1ccc2c(c1)OCCO2 | 40µM | i | i | i | nt | i
COc1ccc(C(=O)Nc2nnc(C(F)(F)F)s2)cc1 | i | i | 56µM | ? | i | 27µM
CCCCS(=O)(=O)/C=C\C1C2C=CC(C2)C1S(=O)(=O)CCCC (stereo not given) | i | i | i | i | i | i
COc1cc(/C=N/Nc2cccc(C)c2)ccc1OC(=O)c1cccs1 | 10µM | i | ? | i | i | i
CC1CCCN(S(=O)(=O)c2ccc(NC(=O)Cc3ccc(S(=O)(=O)N4CCOCC4)s3)cc2)C1 (stereo not given) | 3.98µM | i | i | i | nt | i
COC(=O)c1ccc(OC)c(CN2CCCN(Cc3ccc(C)cc3)S2(=O)=O)c1 | i | i | i | i | nt | nt
COCCN(C(=O)CSc1nnc(-c2ccccc2C)n1C)c1c(N)n(Cc2ccccc2)c(=O)[nH]c1=O | 8.91µM | i | i | i | i | i
Cc1ccc(NC(=O)c2ccc3c(c2)CCN3S(C)(=O)=O)cc1C | i | i | 16µM | i | i | 3µM
O=C(N/N=C/c1cccc([N+](=O)[O-])c1)c1ccc2c(c1)OCCO2 | i | i | i | i | i | i
COc1cccc(Cn2c(=O)c(-c3cccs3)nc3cnc(Nc4cccc(OC)c4)nc32)c1 | i[12.7 µM] | nt | nt | nt | i | nt
Cc1ccc(/C=N/c2sc3c(c2C#N)CCC3)o1 | 17.8µM | ? | 44.7µM | i | ? | i
Cc1cc(Br)cn2c(Cc3ccsc3)c(-c3ccco3)nc12 | nt | nt | nt | nt | nt | 24µM
CCN1C(=S)SC(=O)C1=C1C=C(C)N(Cc2ccco2)C(C)=C1 | ? | ? | i | i | 14µM | i
O=C(Nc1nc2ccccc2s1)C1CCN(S(=O)(=O)c2cc([N+](=O)[O-])ccc2Cl)CC1 | ? | 28.2µM | ? | i | i | i
COc1ccc2nc(C)cc(Nc3ccc(C(=O)O)cc3)c2c1 | i[2.33 µM] | i | i | i | i | i
SMILES | G9a block | BAZ2B inh | JMJD2A Tudor inh | HP1b chromo inh | Sfp PPTase inh | PLK1 PBD inh
O=C(Nc1ccc2oc(=O)ccc2c1)c1cc([N+](=O)[O-])ccc1N1CCOCC1 | i | i | i | i | i | i
C[C@@H]1CC[C@H]2C(=O)N3[C@@H](CC[C@@H](C)[C@@H]3c3ccc(Br)cc3)C(=O)N2[C@@H]1c1ccc(Br)cc1 | nt | nt | nt | nt | i | nt
CCOc1ccc2cc(S(=O)(=O)n3ccnc3C)ccc2c1 | ? | i | i | i | 40µM | i
N#CCCCN1C(=O)C(=C(C#N)C#N)c2ccccc21 | ? | i | i | i | i | 5.3µM
CNC(=S)N(CCc1c(C)[nH]c2ccc(OC)cc12)Cc1cc(OC)c(OC)c(OC)c1 | 50.1µM | 44.7µM | ? | i | i | i
O=C(c1ccccc1)c1ccc(OCC(O)CNC2CCCc3ccccc32)cc1 (stereo not given) | 10µM | 50.1µM | 10µM | ? | i | i
COc1ccccc1-c1cnc(C(O)c2ccc(Cl)c(Cl)c2)[nH]1 (stereo not given) | nt | nt | nt | nt | nt | i
Cc1nc2nc(NC(=O)C(C)C)[nH]n2c(=O)c1Cc1ccccc1 | i | i | i | i | nt | nt
O=C(O)C1CCCCC1C(=O)NC1C2CC3CC(C2)CC1C3 (stereo not given) | nt | i | i | i | i | i
Cc1ccc(Cn2ncc3c(NCCN(C)C)ncnc32)cc1 | 50µM | i | i | i | i | i
O=C(/C=C1\OCc2ccccc21)OCc1ccccc1 | nt | nt | nt | nt | nt | i
